The target in experiment [1] is Lysosomal acid glucosylceramidase (Homo sapiens) (UniProt P04062). Description: Glucocerebrosidase-p2 (AID 348; in the data active = potency below about 10 µM; also: potency is read from the fitted curve at half-maximal effect). The following applies: purified GBA, blue fluorogenic substrate, 40 min. An outline of the steps:
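Compounds titrated from 0.6 nM upwards against 0.2 nM enzyme in pH 5.9 citric acid/KH2PO4, taurocholate, tween-20; blue fluorogenic substrate 80 uM, 40 min room temperature, stopped and read Ex 365/Em 440 for AC50.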

Experiment [2] in a line: AP1 Signaling Pathway (AID 357).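 Also: ME-180 reporter cells stimulated with EGF at its EC50 level; % is scaled to controls: 0 for no effect and ±100 for the full control effect.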 Particulars: ME-180 AP-1-bla reporter, EGF-induced, beta-lactamase ratio, 5 h; at 7.69 µM (top of the series) unless noted. An outline of the steps: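 In this screen, ME-180 cells in Opti-MEM with 0.5% dialyzed FBS received EC50 EGF and compound titrations for 5 h. AP-1 reporter beta-lactamase was detected via CCF4 ratio, giving AC50 for positive and negative modulators.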

Experiment [3] deals with Cytochrome P450 1A2 (Homo sapiens) (UniProt P05177). Briefly: p450-cyp1a2 (AID 410; calls by dose curve; also: potency is read from the fitted curve at half-maximal effect;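 as to activity change, negative = inhibition: -100% = full effect of reference inhibitor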). The following applies: recombinant CYP1A2, luciferin-ME demethylation, luminescence; series mostly up to 11.4 µM. An outline of the steps: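 20nM CYP1A2 with 100uM Luciferin-ME (at Km) in 100mM KPO4; compound preincubated 10 min, NADPH regeneration added, 60 min at room temperature. Luciferin quantified by luminescence after detection reagent; normalized to 57 uM furafylline.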
Sequence of Cytochrome P450 1A2 (Homo sapiens) (P05177 whole entry, looked up): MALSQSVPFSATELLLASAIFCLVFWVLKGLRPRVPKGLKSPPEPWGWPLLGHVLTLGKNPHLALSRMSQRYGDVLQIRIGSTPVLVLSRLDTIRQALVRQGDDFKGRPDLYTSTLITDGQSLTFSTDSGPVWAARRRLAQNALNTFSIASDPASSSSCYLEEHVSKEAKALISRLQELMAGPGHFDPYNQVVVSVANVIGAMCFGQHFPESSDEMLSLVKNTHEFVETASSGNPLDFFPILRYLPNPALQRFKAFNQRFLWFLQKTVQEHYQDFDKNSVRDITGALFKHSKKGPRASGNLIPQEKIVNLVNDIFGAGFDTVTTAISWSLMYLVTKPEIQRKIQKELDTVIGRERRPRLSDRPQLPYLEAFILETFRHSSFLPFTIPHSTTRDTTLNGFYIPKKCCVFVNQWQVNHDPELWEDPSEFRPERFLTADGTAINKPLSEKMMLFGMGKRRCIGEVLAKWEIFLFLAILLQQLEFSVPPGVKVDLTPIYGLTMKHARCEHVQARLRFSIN

Experiment [4] is described as follows: Stat Signaling Pathway (AID 446).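 Also: ME-180 cervical cancer cells given 40 pM IL-6 alongside compound; SIE-controlled beta-lactamase reporter measured as 460/530 nm FRET emission ratio; % is scaled to controls: 0 for no effect and ±100 for the full control effect.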 The following applies: ME-180 SIE beta-lactamase reporter, IL-6 stimulated, 5 h; at 7.69 µM (top of the series) unless noted. The essentials: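 ME-180 SIE-bla cells; overnight plating; cpd + IL-6 40 pM, 5 h, 37 C; LiveBLAzer 2.5 h RT; 460/530 nm emission ratio. Normalized to 300 pM IL-6 and 125 nM JAK inhibitor controls.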

Experiment [5] addresses Glucocorticoid receptor (Homo sapiens) (UniProt P04150). Description: GR-GFP Redistribution (AID 450;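 active = compounds whose dose series gives a full or clear partial fitted curve of increased nuclear translocation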; also: potency is read from the fitted curve at half-maximal effect). The following applies: U2OS GR-GFP nuclear translocation, laser cytometry, 2 h.
In experiment [6] the target is Mitogen-activated protein kinase 10 (Mus musculus) (UniProt Q61831). Description: JNK3 AlphaScreen Assay (AID 530).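 Also: kinase came from lysate of stimulated human HepG2 cells; signal reports phosphorylation of biotinylated GST-cJun 1-79 at Ser73 with 10 µM ATP; % is scaled to controls: 0 for no effect and ±100 for the full control effect.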 The following applies: JNK3 lysate, c-Jun phosphorylation; series mostly up to 11.4 µM. The essentials: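 Inhibitors reduce antibody binding to phosphorylated biotin-cJun, lowering AlphaScreen luminescence. Lysates from HepG2 cells pre-activated by IL-1beta plus TNF-alpha supplied JNK3; compounds were titrated.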

Experiment [7] deals with 3',5'-cyclic-AMP phosphodiesterase 4B (Homo sapiens) (UniProt Q07343). Description: qHTS Assay for Inhibitors of PDE-IV (AID 607; active = well fitted activation curve with a large enough effect in the main read-out, with a control signal flat, not every such curve was filed as active; also: % of control where 0% means no effect). Particulars: HEK293 ACTOne CNG channel cells, membrane potential fluorescence; series mostly up to 22.9 µM. An outline of the steps: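 ACTOne HEK293 cells carry a modified cAMP-gated CNG channel and express endogenous PDE4; plated 1000 cells/well, compounds up to 22.9 uM final. Membrane-potential dye fluorescence (ex 535/em 590) was read; parental cells received 10 uM forskolin + 100 uM RO 20-1724.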
Sequence of 3',5'-cyclic-AMP phosphodiesterase 4B (Homo sapiens) (Q07343 whole entry, looked up): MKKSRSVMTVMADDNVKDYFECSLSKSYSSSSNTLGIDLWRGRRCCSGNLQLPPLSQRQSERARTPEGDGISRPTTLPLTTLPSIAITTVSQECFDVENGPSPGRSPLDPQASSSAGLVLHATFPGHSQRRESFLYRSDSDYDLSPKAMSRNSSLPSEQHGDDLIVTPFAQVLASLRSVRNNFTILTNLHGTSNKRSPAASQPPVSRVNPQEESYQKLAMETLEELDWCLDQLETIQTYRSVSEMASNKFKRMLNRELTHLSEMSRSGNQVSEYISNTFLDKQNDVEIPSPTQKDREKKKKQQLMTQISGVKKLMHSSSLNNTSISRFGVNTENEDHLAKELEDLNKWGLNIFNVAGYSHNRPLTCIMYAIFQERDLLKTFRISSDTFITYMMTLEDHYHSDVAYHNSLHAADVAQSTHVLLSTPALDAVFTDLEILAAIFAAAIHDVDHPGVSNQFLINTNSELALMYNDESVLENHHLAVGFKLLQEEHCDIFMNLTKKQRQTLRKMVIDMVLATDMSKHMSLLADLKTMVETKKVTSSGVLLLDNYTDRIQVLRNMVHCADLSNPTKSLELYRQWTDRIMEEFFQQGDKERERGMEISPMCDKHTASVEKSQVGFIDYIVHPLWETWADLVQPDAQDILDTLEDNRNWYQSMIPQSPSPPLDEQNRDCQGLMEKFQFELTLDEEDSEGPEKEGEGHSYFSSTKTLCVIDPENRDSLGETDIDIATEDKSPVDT
Background: Quantitative high-throughput screening tests each substance at several concentrations.

A short description of experiment [8]: qHTS Assay for Identification of Small Molecule Agonists for Hypoxia Response Element Signaling Pathway (AID 914; active = well fitted activation curve with a large enough effect in the signal ratio, with a control signal flat, not every such curve was filed as active; the % refers to the signal ratio; also: % of control where 0% means no effect). Particulars: ME-180 (cervical carcinoma) HRE-bla reporter, beta-lactamase ratio, CoCl2, 17 h; activation: hits give high values. The essentials: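 HRE-bla ME-180 cells with beta-lactamase reporter under hypoxia response element, compounds with EC50 CoCl2 for 17 hours at 37 C. CCF4 substrate, 460nm/530nm emission ratio gave %Activity; AC50 from titration series.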

The target in experiment [9] is Glucocorticoid receptor (Homo sapiens) (UniProt P04150). Description: GR-EFC Redistribution (AID 451; calls by dose curve; also: potency is read from the fitted curve at half-maximal effect). Particulars: CHO-K1 GR-EFC translocation, beta-gal luminescence, 2 h. The essentials: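 CHO-K1 cells stably expressing nuclear-localized β-gal enzyme acceptor and GR fused C-terminally to the enzyme donor fragment; ligand-driven nuclear translocation restores β-gal by complementation. Compounds titrated up to 46 uM final, 2 h at 37 °C; luminescence read.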
Sequence of Glucocorticoid receptor (Homo sapiens) (P04150 whole entry, looked up, the tested form may be a part): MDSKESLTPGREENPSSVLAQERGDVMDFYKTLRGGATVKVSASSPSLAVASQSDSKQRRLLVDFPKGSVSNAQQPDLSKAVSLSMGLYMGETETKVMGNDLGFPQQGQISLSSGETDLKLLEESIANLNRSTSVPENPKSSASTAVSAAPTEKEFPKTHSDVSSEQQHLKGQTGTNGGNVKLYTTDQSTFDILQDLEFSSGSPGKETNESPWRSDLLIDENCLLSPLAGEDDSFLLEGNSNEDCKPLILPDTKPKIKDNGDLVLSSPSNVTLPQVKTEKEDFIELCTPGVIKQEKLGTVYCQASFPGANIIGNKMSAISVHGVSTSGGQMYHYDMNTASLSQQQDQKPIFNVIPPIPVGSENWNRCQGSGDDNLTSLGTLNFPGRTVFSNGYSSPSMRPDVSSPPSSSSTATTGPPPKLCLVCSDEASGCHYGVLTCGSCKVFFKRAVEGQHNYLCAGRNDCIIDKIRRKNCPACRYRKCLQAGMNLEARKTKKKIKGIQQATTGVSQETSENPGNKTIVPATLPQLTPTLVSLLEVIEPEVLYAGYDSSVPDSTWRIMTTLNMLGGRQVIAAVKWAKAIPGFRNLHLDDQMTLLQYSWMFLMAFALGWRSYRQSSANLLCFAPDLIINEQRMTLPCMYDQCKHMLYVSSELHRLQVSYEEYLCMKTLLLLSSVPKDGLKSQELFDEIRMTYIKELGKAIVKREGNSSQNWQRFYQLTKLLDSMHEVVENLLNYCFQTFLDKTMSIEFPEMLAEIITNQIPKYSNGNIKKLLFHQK

Experiment [10] addresses Cytochrome P450 2C9 (Homo sapiens) (UniProt P11712). Description: qHTS Assay for Inhibitors and Substrates of Cytochrome P450 2C9 (AID 883; active = well fitted curve in the direction sought with a large enough effect; an effect the other way counts as inactive or inconclusive; also: potency is read from the fitted curve at half-maximal effect; nearly all actives have a fitted effect of over 60% in size). Particulars: recombinant CYP2C9, luciferin-H luminescence, 60 min; series mostly up to 11.4 µM. An outline of the steps:
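A luminogenic readout tracked human CYP2C9 (10nM) converting deoxyluciferin (100uM, at KM) in 25mM KPO4 during 60 min at 37C with regenerated NADPH. Values normalized to 57uM sulphaphenazole as complete inhibition.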

The target of experiment [11] is Cytochrome P450 3A4 (Homo sapiens) (UniProt P08684). Briefly: qHTS Assay for Activators of Cytochrome P450 3A4 (AID 885; active = well fitted curve in the direction sought with a large enough effect; an effect the other way counts as inactive or inconclusive; also: nearly all actives have a fitted effect of over 65% in size). The following applies: recombinant CYP3A4, Luciferin-PPXE luminescence, 60 min; series mostly up to 11.4 µM. The essentials:
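20nM CYP3A4 + 25uM Luciferin-PPXE (=KM), 200mM KPO4; cpd 10 min RT; NADPH regen, 60 min RT; stop w/ detection buffer, 20 min; luminescence. Normalized to 57 uM ketoconazole.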

Experiment [12] concerns the target Cytochrome P450 2D6 (Homo sapiens) (UniProt P10635). Briefly: qHTS Assay for Inhibitors and Substrates of Cytochrome P450 2D6 (AID 891; active = well fitted curve in the direction sought with a large enough effect; an effect the other way counts as inactive or inconclusive;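 also: luciferin methyl ether substrate demethylated by CYP2D6 with NADPH regeneration; % is scaled to controls: 0 for no effect and ±100 for the full control effect; nearly all actives have a fitted effect of over 60% in size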). Particulars: recombinant CYP2D6, luciferin-ME EGE luminescence; series mostly up to 11.4 µM. The essentials:
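Human CYP2D6 (5 nM) with 30 uM Luciferin-ME EGE (at Km) in 100 mM KPO4, compound preincubated 10 min, then NADPH regeneration system for 60 min at room temperature. Luciferin read by luminescence; normalized to 1.43 uM quinidine.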

The target in experiment [13] is Cytochrome P450 2C19 (Homo sapiens) (UniProt P33261). Description: qHTS Assay for Inhibitors and Substrates of Cytochrome P450 2C19 (AID 899; active = well fitted curve in the direction sought with a large enough effect; an effect the other way counts as inactive or inconclusive; also: nearly all actives have a fitted effect of over 60% in size; also: potency is read from the fitted curve at half-maximal effect; as to activity, negative = inhibition: % is scaled to controls: 0 for no effect and ±100 for the full control effect). The following applies: recombinant CYP2C19, luciferin-H EGE luminescence; series mostly up to 11.4 µM. An outline of the steps: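 NADPH-dependent conversion of Luciferin-H EGE (10uM, at KM) by 5nM enzyme in 50mM KPO4, 60 min at 37C following 10 min compound preincubation. Stopped with luciferin detection buffer; luminescence read after 20 min.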
Sequence of Cytochrome P450 2C19 (Homo sapiens) (P33261 whole entry, looked up): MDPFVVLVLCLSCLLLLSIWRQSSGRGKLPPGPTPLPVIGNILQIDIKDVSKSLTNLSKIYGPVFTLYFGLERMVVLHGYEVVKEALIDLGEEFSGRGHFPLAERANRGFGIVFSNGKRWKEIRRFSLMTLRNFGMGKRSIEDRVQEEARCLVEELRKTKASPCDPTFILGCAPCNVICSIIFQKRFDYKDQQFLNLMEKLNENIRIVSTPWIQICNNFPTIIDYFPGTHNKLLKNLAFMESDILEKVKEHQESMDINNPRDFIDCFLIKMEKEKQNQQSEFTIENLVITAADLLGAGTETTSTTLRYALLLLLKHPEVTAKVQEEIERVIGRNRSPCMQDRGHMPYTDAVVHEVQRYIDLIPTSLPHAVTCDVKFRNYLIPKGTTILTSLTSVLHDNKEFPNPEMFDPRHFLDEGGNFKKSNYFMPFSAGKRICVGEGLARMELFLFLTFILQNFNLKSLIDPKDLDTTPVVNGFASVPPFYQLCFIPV

For experiment [14], the target named is Cytochrome P450 3A4 (Homo sapiens) (UniProt P08684). Description: qHTS Assay for Inhibitors and Substrates of Cytochrome P450 3A4 (AID 884; active = well fitted curve in the direction sought with a large enough effect; an effect the other way counts as inactive or inconclusive; also: % is scaled to controls: 0 for no effect and ±100 for the full control effect; nearly all actives have a fitted effect of over 50% in size). The following applies: recombinant CYP3A4, Luciferin-PPXE luminescence; series mostly up to 57.1 µM. An outline of the steps:
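20 nM human CYP3A4 with 25 uM Luciferin-PPXE (at KM) in 200 mM KPO4, preincubated 10 min with compound; NADPH regeneration started a 60 min RT reaction. Luciferin detected by luminescence, normalized to 57 uM ketoconazole as full inhibition.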

Values without a mark were called inactive. Inconclusive results are not listed. Activity calls are given as the source filed them. Unless noted, calls follow the shape of the dose curve; as a rule, active = well fitted curve in either direction with a large enough effect (not every such curve was filed as active); inconclusive = small, poorly fitted or top-dose-only effect, or another doubt; inactive = flat fitted curve, though single readings scatter. Some results are limits rather than exact numbers.

Sequence of Lysosomal acid glucosylceramidase (Homo sapiens) (P04062 whole entry, looked up): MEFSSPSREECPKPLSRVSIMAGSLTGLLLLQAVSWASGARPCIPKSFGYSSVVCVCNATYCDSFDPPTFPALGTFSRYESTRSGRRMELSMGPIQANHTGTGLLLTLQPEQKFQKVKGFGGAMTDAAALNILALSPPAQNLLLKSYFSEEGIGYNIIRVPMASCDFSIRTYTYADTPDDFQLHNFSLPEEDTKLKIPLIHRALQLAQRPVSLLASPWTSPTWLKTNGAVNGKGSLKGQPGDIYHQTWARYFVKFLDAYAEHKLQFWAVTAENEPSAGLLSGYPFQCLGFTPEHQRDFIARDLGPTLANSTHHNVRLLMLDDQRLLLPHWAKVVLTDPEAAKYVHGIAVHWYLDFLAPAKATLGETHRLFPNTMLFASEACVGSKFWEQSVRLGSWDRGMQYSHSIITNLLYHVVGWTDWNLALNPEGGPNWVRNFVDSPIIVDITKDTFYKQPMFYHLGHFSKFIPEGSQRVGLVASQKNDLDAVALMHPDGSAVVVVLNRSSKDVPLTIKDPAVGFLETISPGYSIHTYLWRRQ
Sequence of Cytochrome P450 3A4 (Homo sapiens) (P08684 whole entry, looked up): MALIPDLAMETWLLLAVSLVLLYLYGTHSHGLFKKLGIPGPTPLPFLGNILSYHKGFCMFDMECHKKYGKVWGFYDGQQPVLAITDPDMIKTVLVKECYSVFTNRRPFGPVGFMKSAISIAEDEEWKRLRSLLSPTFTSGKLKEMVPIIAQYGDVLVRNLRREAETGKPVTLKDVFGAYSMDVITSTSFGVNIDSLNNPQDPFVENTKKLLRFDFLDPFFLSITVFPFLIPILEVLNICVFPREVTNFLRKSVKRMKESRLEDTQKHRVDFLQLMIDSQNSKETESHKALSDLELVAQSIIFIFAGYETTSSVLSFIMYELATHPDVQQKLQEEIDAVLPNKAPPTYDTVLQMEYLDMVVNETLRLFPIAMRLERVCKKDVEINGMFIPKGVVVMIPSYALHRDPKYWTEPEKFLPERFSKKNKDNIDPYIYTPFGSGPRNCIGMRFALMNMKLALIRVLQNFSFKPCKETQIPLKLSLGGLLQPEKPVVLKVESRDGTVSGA
Sequence of Cytochrome P450 2D6 (Homo sapiens) (P10635 whole entry, looked up): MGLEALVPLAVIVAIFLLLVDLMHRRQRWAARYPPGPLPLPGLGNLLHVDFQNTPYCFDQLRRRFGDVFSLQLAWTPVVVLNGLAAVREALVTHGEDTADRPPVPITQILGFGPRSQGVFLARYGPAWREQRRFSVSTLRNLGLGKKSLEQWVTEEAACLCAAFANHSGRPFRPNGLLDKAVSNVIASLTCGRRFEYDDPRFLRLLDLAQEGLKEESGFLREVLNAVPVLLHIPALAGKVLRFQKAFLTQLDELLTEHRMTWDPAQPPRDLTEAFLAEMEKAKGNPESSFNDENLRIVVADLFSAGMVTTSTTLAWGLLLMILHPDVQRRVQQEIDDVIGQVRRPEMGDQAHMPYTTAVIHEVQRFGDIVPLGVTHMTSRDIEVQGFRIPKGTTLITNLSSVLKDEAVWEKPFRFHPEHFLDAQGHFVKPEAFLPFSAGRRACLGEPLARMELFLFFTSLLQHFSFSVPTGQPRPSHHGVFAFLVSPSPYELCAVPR
Sequence of Cytochrome P450 2C9 (Homo sapiens) (P11712 whole entry, looked up): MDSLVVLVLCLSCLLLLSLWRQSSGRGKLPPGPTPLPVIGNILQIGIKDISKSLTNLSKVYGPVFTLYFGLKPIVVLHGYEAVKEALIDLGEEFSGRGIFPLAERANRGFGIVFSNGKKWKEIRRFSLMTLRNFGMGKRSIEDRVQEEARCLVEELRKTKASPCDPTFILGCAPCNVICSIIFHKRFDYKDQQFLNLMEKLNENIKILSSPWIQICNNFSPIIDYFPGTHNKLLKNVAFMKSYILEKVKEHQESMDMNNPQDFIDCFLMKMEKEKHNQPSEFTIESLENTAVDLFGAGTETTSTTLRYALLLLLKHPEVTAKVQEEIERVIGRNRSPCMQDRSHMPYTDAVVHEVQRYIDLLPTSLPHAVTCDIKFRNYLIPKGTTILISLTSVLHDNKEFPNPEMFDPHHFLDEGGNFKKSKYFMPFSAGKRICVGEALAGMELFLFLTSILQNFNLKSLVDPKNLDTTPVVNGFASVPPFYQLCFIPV

Take `O=S(=O)(O)CCCc1cccc2ccccc12`: the Potency in [1] is more than 11.4 µM; in [5], more than 46 µM. Also, the values for the activity change, negative = inhibition in [2] and in experiment [3] were 3.46% and -16.7% [at 2.29 µM], respectively. Moreover, the activity, negative = inhibition in experiment [4] was 1.1%. Further, the Potency result in experiment [6] and in [7] was “inactive” in each case. The activation in [8] is -2.01%.

Take `Cc1cc(O)c(-c2cc(O)c(C)cc2O)cc1O`: the Potency is more than 11.4 µM in [1]; 3.98 µM (active) in experiment [3]; more than 46 µM in [5]; more than 9.22 µM in experiment [9]; 1.26 µM (active) in experiment [10]; 0.794 µM (active) in experiment [13]. In addition, the activity change, negative = inhibition in experiment [2] is -22.9%. In addition, the Potency entry in [6], in experiment [7], in experiment [11] and in [12] was “inactive” in each case.

With `CSc1ncnc2c1ncn2CC(=O)[C@H]1CC[C@H]2[C@H]3CCC4=CC(=O)CC[C@@]4(C)[C@@H]3CC[C@@]12C`, the Potency in experiment [1] is more than 11.4 µM; in experiment [3], 3.98 µM (active); in experiment [5], more than 46 µM; in experiment [9], more than 9.22 µM. Besides, the activity change, negative = inhibition was -21.5% in [2] and -20.1% [at 11.4 µM] in experiment [14]. For the same compound, the Potency entry in experiment [6], in experiment [7], in experiment [12] and in experiment [13] was “inactive” throughout.

For the origin of these results see PubChem BioAssay (NCATS).
